# Screening results from PubChem BioAssay.
# Sampled rows, rich in hits. Any-hit rate of the full collection: about 15%.
# HCV inh: inhibitors of hepatitis C virus infection; Potency, µM (doses to about 41.8 µM), inactives show at the top dose activity change, negative = inhibition, hits mostly inhibitors; Huh7.5.1 HCVcc-Cre infection, luciferase reporter, 44 h; 3.4% of 340,000 active; also: potency is read from the fitted curve at half-maximal effect; % is scaled to controls: 0 for no effect and ±100 for the full control effect
#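 HCVcc-Cre virus at an moi near 0.5 was added right after compound to cells cultured 4 h from seeding (1,000 cells/well). Luciferase activity was determined 44 h later, 15 min after substrate addition at RT.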
# SARS PLP yeast: blocks SARS-CoV papain-like protease in a yeast assay; S. cerevisiae expressing SARS-CoV PLpro, growth rescue; 0.19% of 330,000 active; Potency, µM (highest dose often 32.9 µM), for inactives: top-dose activity, positive = growth rescue, usual class: activators; calls by dose curve; also: potency is read from the fitted curve at half-maximal effect; 0% is about no effect; nearly all actives have a fitted effect of over 55% in size
# HCMV antiviral: human cytomegalovirus inhibition; HFF cells, HCMV-luciferase reporter, 72 h; active compounds read low; activity change, negative = inhibition, % at 57.5 µM; 4.5% of 410,000 active; AID 1259415; in the data active = activity change below about -60%; inconclusive = no clear call, values can overlap the other calls; inactive = above about -39%; also: % is scaled to controls: 0 for no effect and ±100 for the full control effect
#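 Screen run at 2 compound doses on HFFs infected with reporter HCMV, MOI 1 PFU/cell. Luciferase activity from cell lysates at 72 h post infection gave inhibition relative to buffer-only and Salinomycin wells.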
# Pf growth 96h: inhibits malaria parasite growth, 96 h; P. falciparum luciferase reporter growth, 96 h; 6.9% of 320,000 active; Potency, µM (titrated, usually from 28.7 µM), without a hit: at the top dose activity change, negative = inhibition, actives largely listed as inhibitors; also: potency is read from the fitted curve at half-maximal effect; % is scaled to controls: 0 for no effect and ±100 for the full control effect
#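 Compounds incubated with erythrocytes infected by luciferase-expressing P. falciparum (2% hematocrit, 0.05% parasitemia final) for 96 hours, 37 C in 5% CO2. Growth inhibition scored as decreased luciferase luminescence.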
# Sm TGR block: S. mansoni TGR enzyme inhibition; 3% of 360,000 active; Potency, µM (titrated, usually from 114 µM), without a hit: top-dose activity change, negative = inhibition, most hits filed as inhibitors; Q962Y6; AID 485364; purified TGR, DTNB reduction, TNB absorbance 405 nm; also: potency is read from the fitted curve at half-maximal effect; % is scaled to controls: 0 for no effect and ±100 for the full control effect; nearly all actives have a fitted effect of over 60% in size
#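 TGR 20 nM + NADPH 100 uM (dispensed conc.), cpd preinc 15 min RT; start with NADPH (500 uM addition) then DTNB (15 mM addition). Kinetic TNB absorbance, 405 nm filter. Four-parameter Hill fit across titration.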
# Pf growth 48h: P. falciparum growth inhibition at 48 hours (one generation) | 5.9% of 310,000 active | P. falciparum luciferase growth in erythrocytes, 48 h | Potency, µM (titrated, usually from 28.7 µM), for the others: at the top dose activity change, negative = inhibition, hits mostly inhibitors | AID 504832; also: potency is read from the fitted curve at half-maximal effect; % is scaled to controls: 0 for no effect and ±100 for the full control effect
#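 Growth was read as firefly luciferase luminescence after a 48 h, 37 C, 5% CO2 exposure of compounds to reporter-bearing P. falciparum cultures (0.1% parasitemia, 2% hematocrit final) in Albumax-supplemented RPMI 1640.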
# Active calls of the source: *; ? = inconclusive; . = no result shown; [ ] = remark or other dose. Unless noted, calls follow the shape of the dose curve; as a rule, active = well fitted curve in the direction sought with a large enough effect; inconclusive = small, poorly fitted or top-dose-only effect, or another doubt; inactive = no such curve, though single readings can be large; an effect the other way counts as inactive or inconclusive.
SMILES,HCV inh,SARS PLP yeast,HCMV antiviral,Pf growth 96h,Sm TGR block,Pf growth 48h
O=C1CSC(=S)N1c1cccc(Br)c1,-5%,-3%,-77*,42%,-3%,-6%
O=C(CCC1CCCCC1)NCCS(=O)(=O)N1CCN(c2ccccc2)CC1,1%[8.37 µM],-4%,-31,16%,-4%,1%
NC(Cc1ccc(F)cc1)c1csc(Nc2ccc(C(=O)c3ccccc3)cc2)n1 (centres undefined),.,.,-5,.,.,.
Cc1ccccc1C(=O)Nc1ccc(Br)cn1,?,1%,28,309%,-13%,211%
CCOC(=O)c1ccc2c(c1)N(Cc1ccc(F)cc1Cl)C(=O)c1ccccc1S2,.,.,?,.,13%,.
Cc1nc(C(F)(F)F)ccc1C(=O)N1CCC1(C)C(=O)NS(=O)(=O)c1ccc(C#N)cc1 (centres undefined),.,.,15,.,.,.
CC1(C)CC(=O)C2=C(C1)N(N1CCOCC1)C(N)=C(C#N)C2c1cccnc1 (centres undefined),4%,-2%,-21,.,-10%,6%
COc1ccc(S(=O)(=O)Cc2ccc(C(=O)NCc3ccccn3)o2)cc1,-5%,-4%,10,?,35µM*,.
COc1ccc(OC)c(C2CC(=O)Nc3ccc4ccccc4c32)c1 (centres undefined),.,.,10,.,-5%,.
Cc1ccc(C)c(C2=NNC(=NCc3ccccc3)SC2)c1,?,-3%,-66*,?,-13%,?
NC(=O)c1ncn([C@@H]2O[C@H](CNCc3cccc(OC4CCCC4)c3)[C@@H](O)[C@H]2O)n1,7%,.,10,.,.,.
CCOC(=O)C1CCCN(C2CC(=O)N(c3cccc(C)c3)C2=O)C1 (centres undefined),12%,-18%,8,-37%,25µM*,7%
CC(C)(C)c1cc(C(=O)N/N=C/c2ccc(-c3ccccc3[N+](=O)[O-])o2)n[nH]1,?,1%,-34,10µM*,-32%,12µM*
Fc1ccc(Oc2nc(-c3ccccn3)nc3ccccc23)cc1,-73%,-1%,?,4.7µM*,-3%,1.7µM*
O=C(Cn1nnc2ccccc21)NNC(=S)NC1CCCCC1,14%,1%,22,6%,-2%,21%
COc1ccc(N2CCN(CC(O)COC(c3ccc(F)cc3)c3ccc(F)cc3)CC2)cc1 (centres undefined),?,-1%,-29,15µM*,1%,9.3µM*
COC(=O)c1c(NC(=O)Cc2cccs2)sc(C)c1C,11µM*,-6%,12,.,-11%,-4%
CCc1ccc(/C=C2/Sc3ccccc3N(CC(=O)NCCCN3CCOCC3)C2=O)cc1,?,-4%,-60*,?,-19%,?
COc1ccc(CC(=O)Nc2ccc(S(=O)(=O)N3CCN(C)CC3)cc2)cc1,14%,-10%,0,?,-1%,-11%
CC(=O)c1ccc(OCc2cc(C(=O)NCC3CCCCO3)no2)cc1 (centres undefined),-10%,2%,0,58%,17%,-25%
COc1cc2[nH]c(=O)n(CCCC(=O)NCCc3ccccc3)c(=O)c2cc1OC,?,6%,8,5.2µM*,?,?
CCCCCCCC/C=C\CCCCCCCC(=O)NCCO,3%,.,1,2.6µM*,-18%,2.9µM*
Cn1c(Sc2nc3ccccc3n2C)nc2ccccc21,-8%,14%,-95*,25%,3%,.
C#CCNC(=O)C1=C[C@@H](c2ccc(C#C)cc2)C[C@@H](OCCCCO)O1,-26%,.,-31,.,.,.
CCCc1cc(=O)oc2c(C)c(OCC(=O)NCCCN3CCOCC3)ccc12,-6%,4%,13,?,-18%,-4%
